# The panel holds about 83,000 compounds, 20% with a hit somewhere; the sample as a whole holds those more often.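 Percent growth is the endpoint: 0 to 100 indicates growth inhibition (40 means 60% inhibition), 0 means no net growth, and negative values indicate cell death.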 Calls of active or inactive are those of the source. How the source made its calls: active means growth percent below 10; inactive means the rest.
# System: HL-60(TB) leukemia
# Assay: NCI-60 one-dose screen, 48 h (100 = growth as untreated, 0 = no growth, -100 = all killed)
# Details: 10 µM unless noted
row,SMILES,growth
1,O=C(Nc1ccc(-c2ccnc(Nc3ccc(N4CCOCC4)cc3)n2)cc1)[C@@H]1CCCN1,39.8% (inactive)
2,COc1cc(/C=C/C(=O)c2cccc(-n3cc(-c4ccc(Cl)cc4)[nH]c3=O)c2)ccc1O,-19.9% (active)
3,CC(C)CNCC(O)COc1ccc(C(C)(C)c2ccc(OCC(O)CNCC(C)C)cc2)cc1 (stereo not given),26% (inactive)
4,COc1ccc2cc(C(C)C(=O)Nc3ccc(S(=O)(=O)Nc4cc(C)on4)cc3)ccc2c1 (stereo not given),143% (inactive)
5,Fc1cnc(NC2CC2)nc1-c1cnc2ccc(N3CCOCC3)cn12,-15.5% (active)
6,COC(=O)c1c2c(c[n+]([O-])c1C)C(=O)C=CC2=O,28.1% (inactive)
7,COc1ccc(-c2csc(NC(=O)CSc3nc(C)cc(=O)[nH]3)n2)cc1,106% (inactive)
8,CN1CCN(c2ccc(-c3cc4c(Nc5ccc(F)c(Cl)c5)ncnn4c3)cc2)CC1,1.68% (active)
9,CCCCOCCOCCOCc1cc2c(cc1Br)OCO2,108% (inactive)
10,S=CN1CCCCC1,102% (inactive)
11,Brc1cccc(-c2nc(-c3ccc4c(c3)OCCO4)co2)c1,29.1% [25 µM] (inactive)
12,Cc1nn(-c2ccccc2)c(Cl)c1/C=C/C(=O)c1ccc(F)cc1,47.1% (inactive)
13,CCc1c(C)c2cc3c(c(C)c2oc1=O)OCC(=O)N3,75.9% (inactive)
14,[N-]=[N+]=NCc1ncc(-c2ccc(C(F)(F)F)cc2)c(NC2CCCCCC2)n1,43.4% [50 µM] (inactive)
15,C/C(=N\NC(=O)Cn1c(-c2ccc(S(C)(=O)=O)cc2)nc2ccccc21)c1ccc(Cl)cc1,74.8% (inactive)
16,O=C(Nc1ccc(F)cc1)Nc1ccccc1CNc1nc(Nc2ccc(OCCN3CCCC3)cc2)ncc1Cl,-39.6% (active)
17,COc1ccc(/C=C2\SC(=O)N(Cc3cc(=O)oc4ccc(OC)cc34)C2=O)cc1,90.9% (inactive)
18,COc1cc(-c2nc3sccn3c2-c2ccnc(NCCCNS(=O)(=O)c3ccc(F)cc3)n2)ccc1F,64.9% (inactive)
19,COc1cc(C2CC(c3ccc4c(c3)OCO4)=NN2C=O)cc(OC)c1OC (stereo not given),0.568% (active)
20,COc1ccc(CCN2C(=O)/C(=C/c3ccc(C4Oc5ccccc5C5CC(c6cccc(OC)c6)=NN54)cc3)SC2=S)cc1 (stereo not given),99.5% (inactive)

row,SMILES,growth
1,Cc1oc2ccc(O)c(CN3CCCCCC3)c2c1C(=O)Nc1ccc(C(F)(F)F)cc1,83% (inactive)
2,CCc1cc(Cc2cc(CC)cc(C(C)(C)C)c2O)c(O)c(C(C)(C)C)c1,58.1% (inactive)
3,O=C(NC(Cc1ccc(O)cc1)C(=O)N=Nc1c(O)[nH]c2ccccc12)c1ccccc1 (stereo not given),101% (inactive)
4,O=C1NC(=O)[C@@H](c2cn3c4c(cccc24)CCC3)[C@@H]1c1c[nH]c2ccccc12,-21% (active)
5,CN1CCN(C(=O)OCCOCCOC(=O)N2CCN(C)CC2)CC1,98.2% (inactive)
6,Cc1cc([N+](=O)[O-])c(C)cc1C(=O)O,107% (inactive)
7,CCc1ccc(CCC(=O)Nc2ncc(Cc3cc(Cl)ccc3Cl)s2)o1,-44.5% (active)
8,CCOC(=O)C(CCC1=NC(C)(C)CC(C)O1)C(=O)OCC (stereo not given),56.4% (inactive)
9,O=C1CC(c2nc3ccccc3s2)CN1C1CCCCC1 (stereo not given),91.3% (inactive)
10,COc1cc2nc(N3CCCC3)nc(NCCc3ccccc3)c2cc1OC,-53.6% (active)
11,Cc1ccnc2nc(C(=O)OCC(=O)Nc3ccc(-c4ccccc4)cc3)nn12,72.8% (inactive)
12,CN(C)CCNc1nc2ccccc2c2c1c1c(n2Cc2ccccc2)-c2ccccc2C1=O,-85% (active)
13,Cc1ncc([N+](=O)[O-])n1CCOc1ccc(C(=O)/C=C/c2ccc(C(F)(F)F)cc2)cc1,54.3% (inactive)
14,Fc1cc(-c2nnc3n2NC(=Nc2ccc(Cl)cc2)CS3)c(Cl)cc1Cl,94.1% (inactive)
15,COCCNC1=C(Cl)C(=O)c2ccccc2C1=O,110% (inactive)
16,c1ccc2c(-c3nccs3)c[nH]c2c1,85.1% (inactive)
17,CC(C)NC(=O)OCC#CCOC(=O)NC(C)C,95.7% (inactive)
18,O=C(Nc1ccc(F)cc1)c1ccc(C(=O)Nc2ccc(F)cc2)cc1,107% (inactive)
19,N#Cc1c(NC(=O)c2cccs2)[n+]([O-])c2cc(C(F)(F)F)ccc2[n+]1[O-],89% (inactive)
20,COC1CC(N)C2OC(c3ccccc3)OCC2O1 (stereo not given),102% (inactive)
